Measured values taken from PubChem BioAssay (NCI).
About 83,000 compounds went through this panel and 20% of them were active in at least one assay; those are over-represented in the sample as a whole.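 The test compound was applied at a single concentration to cells in 96-well plates for 48 hours, and percent growth was recorded.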 Unmarked numbers belong to inactive results. Active and inactive are the calls of the source. How the source made its calls: active means growth percent below 10; inactive means the rest.

Key:
Test in all cases: NCI-60 one-dose screen, 48 h (100 = growth as untreated, 0 = no growth, -100 = all killed)
Conditions in all cases: 10 µM unless noted
[1] = test system: DU-145 prostate
[2] = test system: K-562 leukemia
[3] = test system: MALME-3M melanoma
[4] = test system: MDA-MB-231 breast
[5] = test system: SF-268 CNS
[6] = test system: SF-295 CNS
[7] = test system: SF-539 CNS
[8] = test system: M14 melanoma
[9] = test system: HCT-15 colon
[10] = test system: HT29 colon
[11] = test system: SNB-75 CNS
[12] = test system: SNB-19 CNS
[13] = test system: U251 CNS
[14] = test system: PC-3 prostate
[15] = test system: SK-MEL-5 melanoma
[16] = test system: UACC-62 melanoma
[17] = test system: LOX IMVI melanoma
[18] = test system: SK-MEL-28 melanoma
[19] = test system: UACC-257 melanoma

| SMILES | growth [1] | growth [2] | growth [3] | growth [4] | growth [5] | growth [6] | growth [7] | growth [8] | growth [9] | growth [10] | growth [11] | growth [12] | growth [13] | growth [14] | growth [15] | growth [16] | growth [17] | growth [18] | growth [19] |
| --- | --- | --- | --- | --- | --- | --- | --- | --- | --- | --- | --- | --- | --- | --- | --- | --- | --- | --- | --- |
| CCSc1ncc(Br)c(Sc2nc(N)nc3nc[nH]c23)n1 | 43.1% | 26.6% | 36.2% | 40.9% | 44.8% | 38.6% | 60.1% | 31.7% | 68.5% | 62.3% | 60.2% | 121% | 89.5% | 80.1% | 74.6% | 19.3% | 19.5% | 152% | – |
| CCOC(=O)c1cnc2c(C)cc(C)cc2c1NCCCN(C)C | 35.4% | 8.6% (active) | 51% | 35.7% | 35.7% | 29.9% | 28.9% | 34.2% | 28.2% | 13.1% | 51.1% | 42.4% | 28.3% | 22% | 46.5% | 46.7% | 23.2% | 76.2% | – |
| C=CCNC(=O)/C(=C/c1cccc([N+](=O)[O-])c1)NC(=O)c1ccccc1 | 116% | 108% | 102% | 116% | 99% | 103% | 92.5% | 88.8% | 87.5% | 113% | 87.5% | 91.2% | 96.8% | 94.7% | 97.9% | 95.3% | – | 119% | 7.53% (active) |
| CCCCCCCCCCN1CCC(N2CCCCC2)CC1 | 54.3% | -75.6% (active) | -43.9% (active) | -36.3% (active) | 39.8% | 2.51% (active) | -80.4% (active) | -79.4% (active) | -5.57% (active) | -38.9% (active) | -47.8% (active) | 28.2% | 4.67% (active) | 16% | -96.9% (active) | -79.7% (active) | -72.8% (active) | -29.1% (active) | -91.2% (active) |
| CC(C)=CCNc1ncnc2c1ncn2C1OC(COP(=O)(O)O)C(O)C1O (configuration not stated) | 4.87% (active) | 16.1% | 68.5% | 5.56% (active) | 59.9% | 25.6% | 52% | 50.5% | 31.6% | 31.6% | 65.2% | 89.5% | – | 12% | 81.1% | 69.6% | -61.3% (active) | 85.7% | 94.1% |
| COc1ccc(NC(=O)[C@@H]2C[C@H]2c2ccccc2)c(C(N)=O)c1 | 105% | 71.8% | 91% | 87.9% | 97.9% | 100% | 99.7% | 91.4% | 89.5% | 95.5% | 96.2% | 96.3% | 97.2% | 90.2% | 96.5% | 95.7% | 93.6% | 96.7% | 92.9% |
| NC(=O)c1cc(Cl)ccc1NC(=O)c1ccccc1-c1ccccc1 | -8.79% (active) | 11.5% | 30.4% | 29.4% | 54.1% | 8.66% (active) | -12.5% (active) | -24% (active) | 27.9% | 9.11% (active) | -5.88% (active) | 31.9% | 21.4% | 23.5% | 26.4% | 18.6% | 28.9% | 41.5% | 68.6% |
| CN(C)CCCNc1nn2c(=O)c3ccccc3nc2c2ccccc12 | 81.4% | 41% | 66.4% | 77.1% | 61% | 47.9% | 41.2% | 89.2% | 55.3% | 32.6% | 51.2% | 69.7% | 57.2% | 62.1% | 52.6% | 67.3% | 33.8% | 93.2% | – |
